# Laboratory results from the supplement of paper PMC10037445.
# In all, about 2,900 compounds were measured (“NF-kB SEAP reporter activity, fold change vs agonist alone”: median about 0.99, highest 2% from about 2.6 on). What follows is part of a selection rich in the highest values, with near analogues and random picks from the rest.
# Legend:
# RAW-Dual [1] = experiment: NF-kB SEAP reporter activity, fold change vs agonist alone; cytotoxicity flag (confluency mask): not cytotoxic; higher = enhanced NF-kB activity
# Summary of the method: (§1)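 After 50 nL of library stock was delivered by pin tool to RAW-Dual macrophages (50,000 cells/well, DMEM, 384-well plates), a PRR agonist was added 1 h later and the plates were kept at 37 °C, 5% CO2. Twenty hours later, IRF was read from supernatant by QuantiLuc luminescence and NF-κB by QuantiBlue absorbance at 620 nm. Reporter activity is stated as fold change over agonist-alone wells. Wells with IncuCyte confluency under 70% of agonist controls in both mask sets were counted as cytotoxic.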
# RAW-Dual [2] = experiment: NF-kB SEAP reporter activity, fold change vs agonist alone; higher = enhanced NF-kB activity
# Summary of the method: as §1
# RAW-Dual [3] = experiment: NF-kB SEAP reporter activity, fold change vs agonist alone; cytotoxicity flag (confluency mask): cytotoxic (confluency <70% of control); higher = enhanced NF-kB activity
# Summary of the method: as §1
# [4] = agonist: ODN 1826 (TLR9) 0.5 ug/mL
# [5] = agonist: Pam2CSK4 (TLR2/6) 0.1 ug/mL
# [6] = agonist: Pam3CSK4 (TLR2/1) 0.1 ug/mL
# [7] = library stock concentration (final ~1000-fold dilution): 10 mM, cytotoxicity flag (confluency mask): not cytotoxic, agonist: Imiquimod (TLR7) […]
# [8] = library stock concentration (final ~1000-fold dilution): 10 mM, cytotoxicity flag (confluency mask): not cytotoxic, agonist: MPLA (TLR4) […]
smiles,measurement,setting,value
CC1CNC(=O)c2cnn3ccc(nc23)NC(C)c2cc(F)ccc2O1 (centres undefined) (library stock concentration (final ~1000-fold dilution): 10 mM),NF-kB SEAP reporter activity,RAW-Dual [1]; agonist: LPS (TLR4) 0.1 ug/mL,1.58
same,NF-kB SEAP reporter activity,RAW-Dual [1]; [4],0.9
same,NF-kB SEAP reporter activity,RAW-Dual [1]; [5],0.5
same,NF-kB SEAP reporter activity,RAW-Dual [1]; [6],0.422
O=C(Nc1ccc(-c2ccnc(Nc3ccc(N4CCOCC4)cc3)n2)cc1)C1CCCN1 (centres undefined),NF-kB SEAP reporter activity,RAW-Dual [2]; [7],1.6
same,NF-kB SEAP reporter activity,RAW-Dual [2]; [8],2.46
N#CCNC(=O)c1ccc(-c2ccnc(Nc3ccc(N4CCOCC4)cc3)n2)cc1 (library stock concentration (final ~1000-fold dilution): 10 mM),NF-kB SEAP reporter activity,RAW-Dual [1]; agonist: LPS (TLR4) 0.1 ug/mL,0.233
same,NF-kB SEAP reporter activity,RAW-Dual [1]; [4],1.01
same,NF-kB SEAP reporter activity,RAW-Dual [1]; [5],0.233
same,NF-kB SEAP reporter activity,RAW-Dual [1]; [6],1.08
N#CCNC(=O)c1ccc(-c2ccnc(Nc3ccc(N4CCOCC4)cc3)n2)cc1,NF-kB SEAP reporter activity,RAW-Dual [2]; [7],1.02
same,NF-kB SEAP reporter activity,RAW-Dual [2]; [8],0.925
O=C(Nc1ccc(-c2ccnc(Nc3ccc(N4CCOCC4)cc3)n2)cc1)C1CCCN1 (centres undefined) (library stock concentration (final ~1000-fold dilution): 10 mM),NF-kB SEAP reporter activity,RAW-Dual [1]; agonist: LPS (TLR4) 0.1 ug/mL,1.86
same,NF-kB SEAP reporter activity,RAW-Dual [1]; [4],0.272
same,NF-kB SEAP reporter activity,RAW-Dual [1]; [5],1.05
same,NF-kB SEAP reporter activity,RAW-Dual [1]; [6],1.67
N#Cc1cc(-c2ccnc(Nc3ccc(N4CCOCC4)cc3)n2)ccc1OC1CCOCC1 (library stock concentration (final ~1000-fold dilution): 10 mM),NF-kB SEAP reporter activity,RAW-Dual [1]; agonist: LPS (TLR4) 0.1 ug/mL,0.526
same,NF-kB SEAP reporter activity,RAW-Dual [1]; [4],1.39
same,NF-kB SEAP reporter activity,RAW-Dual [1]; [5],0.463
same,NF-kB SEAP reporter activity,RAW-Dual [1]; [6],3.66
N#Cc1cc(-c2ccnc(Nc3ccc(N4CCOCC4)cc3)n2)ccc1OC1CCOCC1,NF-kB SEAP reporter activity,RAW-Dual [2]; [7],1.85
same,NF-kB SEAP reporter activity,RAW-Dual [2]; [8],2.02
CN1CCN(CC(=O)N2c3ccccc3C(=O)Nc3cccnc32)CC1.Cl.Cl,NF-kB SEAP reporter activity,"RAW-Dual [2]; library stock concentration (final ~1000-fold dilution): 10 mM water, cytotoxicity flag (confluency mask): not cytotoxic, agonist: Imiquimod (TLR7) […]",0.949
same,NF-kB SEAP reporter activity,"RAW-Dual [2]; library stock concentration (final ~1000-fold dilution): 10 mM water, cytotoxicity flag (confluency mask): not cytotoxic, agonist: MPLA (TLR4) […]",1.01
CN1CCN(CC(=O)N2c3ccccc3C(=O)Nc3cccnc32)CC1.Cl.Cl (library stock concentration (final ~1000-fold dilution): 10 mM water),NF-kB SEAP reporter activity,RAW-Dual [1]; agonist: LPS (TLR4) 0.1 ug/mL,1.25
same,NF-kB SEAP reporter activity,RAW-Dual [1]; [4],1.15
same,NF-kB SEAP reporter activity,RAW-Dual [1]; [5],1.16
same,NF-kB SEAP reporter activity,RAW-Dual [1]; [6],1.06
Cl.O=S(=O)(c1cccc2c(I)cccc12)N1CCCNCC1 (library stock concentration (final ~1000-fold dilution): 10 mM),NF-kB SEAP reporter activity,RAW-Dual [1]; agonist: LPS (TLR4) 0.1 ug/mL,0.746
same,NF-kB SEAP reporter activity,RAW-Dual [1]; [4],0.722
same,NF-kB SEAP reporter activity,RAW-Dual [1]; [5],0.626
same,NF-kB SEAP reporter activity,RAW-Dual [1]; [6],0.568
Cl.O=S(=O)(c1cccc2c(I)cccc12)N1CCCNCC1,NF-kB SEAP reporter activity,RAW-Dual [2]; [7],0.797
same,NF-kB SEAP reporter activity,RAW-Dual [2]; [8],1.12
CONC(=O)Nc1ccc(-c2sc3c(c2CN(C)C)c(=O)n(-c2ccc(OC)nn2)c(=O)n3Cc2c(F)cccc2F)cc1 (library stock concentration (final ~1000-fold dilution): 10 mM),NF-kB SEAP reporter activity,RAW-Dual [3]; agonist: LPS (TLR4) 0.1 ug/mL,3.39
same,NF-kB SEAP reporter activity,RAW-Dual [3]; [4],0.26
same,NF-kB SEAP reporter activity,RAW-Dual [3]; [5],1.01
same,NF-kB SEAP reporter activity,RAW-Dual [3]; [6],1.88
CONC(=O)Nc1ccc(-c2sc3c(c2CN(C)C)c(=O)n(-c2ccc(OC)nn2)c(=O)n3Cc2c(F)cccc2F)cc1,NF-kB SEAP reporter activity,"RAW-Dual [2]; library stock concentration (final ~1000-fold dilution): 10 mM, cytotoxicity flag (confluency mask): cytotoxic (confluency <70% of control), agonist: Imiquimod (TLR7) […]",2.02
same,NF-kB SEAP reporter activity,"RAW-Dual [2]; library stock concentration (final ~1000-fold dilution): 10 mM, cytotoxicity flag (confluency mask): cytotoxic (confluency <70% of control), agonist: MPLA (TLR4) […]",2.5
CC(C)CCNC(=O)C(CC(C)C)NC(=O)C1OC1C(=O)O (centres undefined),NF-kB SEAP reporter activity,RAW-Dual [2]; [7],0.94
same,NF-kB SEAP reporter activity,RAW-Dual [2]; [8],1.17
CC(C)CCNC(=O)C(CC(C)C)NC(=O)C1OC1C(=O)O (centres undefined) (library stock concentration (final ~1000-fold dilution): 10 mM),NF-kB SEAP reporter activity,RAW-Dual [1]; agonist: LPS (TLR4) 0.1 ug/mL,1.03
same,NF-kB SEAP reporter activity,RAW-Dual [1]; [4],1.02
same,NF-kB SEAP reporter activity,RAW-Dual [1]; [5],1
same,NF-kB SEAP reporter activity,RAW-Dual [1]; [6],1.19
Br.NC(=O)C(c1ccccc1)(c1ccccc1)C1CCN(CCc2ccc3c(c2)CCO3)C1 (centres undefined),NF-kB SEAP reporter activity,RAW-Dual [2]; [7],1.02
same,NF-kB SEAP reporter activity,RAW-Dual [2]; [8],0.984
Br.NC(=O)C(c1ccccc1)(c1ccccc1)C1CCN(CCc2ccc3c(c2)CCO3)C1 (centres undefined) (library stock concentration (final ~1000-fold dilution): 10 mM),NF-kB SEAP reporter activity,RAW-Dual [1]; agonist: LPS (TLR4) 0.1 ug/mL,0.967
same,NF-kB SEAP reporter activity,RAW-Dual [1]; [4],0.467
same,NF-kB SEAP reporter activity,RAW-Dual [1]; [5],0.82
same,NF-kB SEAP reporter activity,RAW-Dual [1]; [6],0.919
C=C1CCC2C(C)(CO)C(O)CC[C@@]2(C)[C@@H]1C/C=C1/C(=O)OCC1O (some centres undefined) (library stock concentration (final ~1000-fold dilution): 10 mM),NF-kB SEAP reporter activity,RAW-Dual [1]; agonist: LPS (TLR4) 0.1 ug/mL,0.32
same,NF-kB SEAP reporter activity,RAW-Dual [1]; [4],0.206
same,NF-kB SEAP reporter activity,RAW-Dual [1]; [5],0.0769
same,NF-kB SEAP reporter activity,RAW-Dual [1]; [6],0.161
C=C1CCC2C(C)(CO)C(O)CC[C@@]2(C)[C@@H]1C/C=C1/C(=O)OCC1O (some centres undefined),NF-kB SEAP reporter activity,RAW-Dual [2]; [7],0.287
same,NF-kB SEAP reporter activity,RAW-Dual [2]; [8],0.305
CC(C)(C)OC(=O)NC1CCCCC/C=C\C2CC2(C(=O)NS(=O)(=O)C2CC2)NC(=O)C2CC(OC(=O)N3Cc4cccc(F)c4C3)CN2C1=O (centres undefined),NF-kB SEAP reporter activity,RAW-Dual [2]; [7],0.902
same,NF-kB SEAP reporter activity,RAW-Dual [2]; [8],1.01
Cc1cnc(C(=O)NC2CCCCC/C=C\C3CC3(C(=O)NS(=O)(=O)C3CC3)NC(=O)C3CC(Oc4nc5ccccc5c5ccccc45)CN3C2=O)cn1 (centres undefined) (library stock concentration (final ~1000-fold dilution): 10 mM),NF-kB SEAP reporter activity,RAW-Dual [1]; agonist: LPS (TLR4) 0.1 ug/mL,0.973
same,NF-kB SEAP reporter activity,RAW-Dual [1]; [4],1.05
same,NF-kB SEAP reporter activity,RAW-Dual [1]; [5],0.744
same,NF-kB SEAP reporter activity,RAW-Dual [1]; [6],0.617
COc1ccc2c(OC3CC4C(=O)NC5(C(=O)NS(=O)(=O)C6CC6)CC5/C=C\CCCCN(C)C(=O)C4C3)cc(-c3nc(C(C)C)cs3)nc2c1C (centres undefined) (library stock concentration (final ~1000-fold dilution): 10 mM),NF-kB SEAP reporter activity,RAW-Dual [1]; agonist: LPS (TLR4) 0.1 ug/mL,3.16
same,NF-kB SEAP reporter activity,RAW-Dual [1]; [4],0.926
same,NF-kB SEAP reporter activity,RAW-Dual [1]; [5],0.842
same,NF-kB SEAP reporter activity,RAW-Dual [1]; [6],0.952
CC(C)(C)OC(=O)NC1CCCCC/C=C\C2CC2(C(=O)NS(=O)(=O)C2CC2)NC(=O)C2CC(OC(=O)N3Cc4cccc(F)c4C3)CN2C1=O (centres undefined) (library stock concentration (final ~1000-fold dilution): 10 mM),NF-kB SEAP reporter activity,RAW-Dual [1]; agonist: LPS (TLR4) 0.1 ug/mL,1.01
same,NF-kB SEAP reporter activity,RAW-Dual [1]; [4],0.995
same,NF-kB SEAP reporter activity,RAW-Dual [1]; [5],0.808
same,NF-kB SEAP reporter activity,RAW-Dual [1]; [6],1.03
Cc1cnc(C(=O)NC2CCCCC/C=C\C3CC3(C(=O)NS(=O)(=O)C3CC3)NC(=O)C3CC(Oc4nc5ccccc5c5ccccc45)CN3C2=O)cn1 (centres undefined),NF-kB SEAP reporter activity,RAW-Dual [2]; [8],0.899
COc1ccc2c(OC3CC4C(=O)NC5(C(=O)NS(=O)(=O)C6CC6)CC5/C=C\CCCCN(C)C(=O)C4C3)cc(-c3nc(C(C)C)cs3)nc2c1C (centres undefined),NF-kB SEAP reporter activity,RAW-Dual [2]; [8],1.03
